# Results from PubChem BioAssay (NCATS).
# Values joined by “and” are separate entries in the source; they are usually repeats but may differ in a detail not shown here. Equal values may be shown once. Values without a mark were called inactive. Results filed as inconclusive are left out. A structure can be active in one record and inactive in another. Active and inactive are the calls of the source. Unless noted, calls come from the whole dose curve; as a rule, active = well fitted inhibition curve with a large enough effect; inconclusive = small, poorly fitted or top-dose-only effect; inactive = flat fitted curve, though single readings scatter.
# Legend:
# [1] = qHTS drug screen for cell cycle checkpoint inhibitors in PARPi-resistant BRCA-mutant ovarian cancer cell lines. (AID 1963452; calls by dose curve); conditions: PEO1/OlaR viability, CellTiter-Glo luminescence, 96 h
# In short: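 PEO1, PEO4 and PEO1/OlaR ovarian cancer cells, 600 per well, exposed 96 h at 37C to a dilution series. Viability read by CellTiter-Glo luminescence, normalized to DMSO and empty wells; activity summarized as Z-AUC.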
# [2] = qHTS profiling for inhibitors of Plasmodium falciparum proliferation (AID 504749); note: nearly all actives have a fitted effect of over 60% in size;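 for activity, negative = inhibition: 0% = DMSO vehicle and full inhibition = artemisinin control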; conditions: P. falciparum in erythrocytes, SYBR Green DNA, 72 h
# In short: (§1)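 P. falciparum-infected erythrocytes (0.3% parasitemia, 2.5% hematocrit final) were exposed to compounds for 72 h at 37 C in 5% CO2, then lysed with SYBR Green buffer overnight at room temperature; parasite DNA fluorescence was normalized to artemisinin and DMSO controls.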
# 3D7 = assay: as above; conditions: P. falciparum in erythrocytes, SYBR Green DNA, 72 h; series mostly up to 28.7 µM
# In short: as §1
# 7G8 = assay: as above; conditions: P. falciparum in erythrocytes, SYBR Green DNA, 72 h; series mostly up to 28.7 µM
# In short: as §1
# [3] = at 28.7 µM (top of the series), parasite line A
# [4] = at 28.7 µM (top of the series), parasite line B
# Potency is the fitted concentration of half-maximal effect.
smiles,measurement,setting,value
C/C(=C\c1csc(C)n1)[C@@H]1C[C@@H]2O[C@]2(C)CCC[C@H](C)[C@H](O)[C@@H](C)C(=O)C(C)(C)[C@@H](O)CC(=O)O1,Potency,[1],0.0078 µM (active)
same,Potency,[2]; parasite line A,0.002 µM (active)
same,Potency,[2]; parasite line B,0.0035 µM (active)
CCC(=O)O[C@@](Cc1ccccc1)(c1ccccc1)[C@@H](C)CN(C)C,"activity, negative = inhibition","[2]; at 12.8 µM (top of the series), parasite line A",-5.92%
same,"activity, negative = inhibition","[2]; at 12.8 µM (top of the series), parasite line B",-0.756%
CC(C)(C)c1cc(O)ccc1O,Potency,[2]; parasite line A,7.94 µM (active)
same,Potency,[2]; parasite line B,8.91 µM (active)
O=C(O)C(Cl)(Cl)Cl,"activity, negative = inhibition",[2]; [3],7.18%
same,"activity, negative = inhibition",[2]; [4],2%
same,Potency,3D7,inactive
same,Potency,7G8,inactive
C[N+]1(C)C2CCC1CC(OC(=O)c1c[nH]c3ccccc13)C2 (stereo unspecified),"activity, negative = inhibition",[2]; [3],3.31%
same,"activity, negative = inhibition",[2]; [4],10.8%
same,Potency,3D7,inactive
same,Potency,7G8,inactive
CCC(C)(S(=O)(=O)CC)S(=O)(=O)CC,"activity, negative = inhibition",[2]; [3],9.02%
same,"activity, negative = inhibition",[2]; [4],9.51%
same,Potency,3D7,inactive
same,Potency,7G8,inactive
C[C@]12CCC(=O)C[C@@H]1CC[C@@H]1[C@@H]2CC[C@]2(C)[C@@H](O)CC[C@@H]12,"activity, negative = inhibition",[2]; [3],-12.4%
same,"activity, negative = inhibition",[2]; [4],4.65%
same,Potency,3D7,inactive
same,Potency,7G8,inactive
C=CCC1(C(C)CCC)C(=O)N=C(S)NC1=O (stereo unspecified),"activity, negative = inhibition",[2]; [3],-5.63%
same,"activity, negative = inhibition",[2]; [4],-5%
same,Potency,3D7,inactive
same,Potency,7G8,inactive
S=C=S,"activity, negative = inhibition",[2]; [3],2.86%
same,"activity, negative = inhibition",[2]; [4],20.2%
same,Potency,3D7,inactive
same,Potency,7G8,inactive
Oc1cc(Cl)c(Cl)cc1Cl,"activity, negative = inhibition",[2]; [3],4.1%
same,"activity, negative = inhibition",[2]; [4],-8.4%
same,Potency,3D7,inactive
same,Potency,7G8,11.2 µM (active)
CCC(N)Cc1c[nH]c2ccccc12 (stereo unspecified),"activity, negative = inhibition",[2]; [3],-18.9%
same,"activity, negative = inhibition",[2]; [4],9.32%
same,Potency,3D7,inactive
same,Potency,7G8,inactive
CC(C)Nc1ccc(Nc2ccccc2)cc1,Potency,[2]; parasite line A,3.16 µM (active)
same,Potency,[2]; parasite line B,5.01 µM (active)
same,Potency,3D7,6.31 µM (active)
same,Potency,7G8,8.91 µM (active)
[O]=[Cd],"activity, negative = inhibition",[2]; [3],10.1%
same,"activity, negative = inhibition",[2]; [4],8.29%
same,Potency,3D7,inactive
same,Potency,7G8,inactive
CN1c2ccccc2C(NCCCCCCC(=O)O)c2ccc(Cl)cc2S1(=O)=O (stereo unspecified),"activity, negative = inhibition",[2]; [3],2.2%
same,"activity, negative = inhibition",[2]; [4],-5.71%
same,Potency,3D7,inactive
same,Potency,7G8,inactive
c1csc(C2(N3CCCCC3)CCCCC2)c1,"activity, negative = inhibition",[2]; [3],-2.88%
same,"activity, negative = inhibition",[2]; [4],1.73%
same,Potency,3D7,inactive
same,Potency,7G8,inactive
CCOc1ccc2c3c1O[C@H]1[C@@H](O)C=C[C@H]4[C@@H](C2)N(C)CC[C@@]341,"activity, negative = inhibition",[2]; [3],0.925%
same,"activity, negative = inhibition",[2]; [4],-4.11%
same,Potency,3D7,inactive
same,Potency,7G8,inactive
CC(C)CCON=O,"activity, negative = inhibition",[2]; [3],-1.57%
same,"activity, negative = inhibition",[2]; [4],-11.8%
same,Potency,3D7,inactive
same,Potency,7G8,inactive
O=[N+]([O-])C(Br)(CO)CO,"activity, negative = inhibition",[2]; [3],4.06%
same,"activity, negative = inhibition",[2]; [4],-7.41%
same,Potency,3D7,inactive
same,Potency,7G8,inactive
ClC(Cl)(Cl)Cl,"activity, negative = inhibition",[2]; [3],12.6%
same,"activity, negative = inhibition",[2]; [4],5.77%
same,Potency,3D7,inactive
same,Potency,7G8,inactive
O=[N+]([O-])c1cc(I)c(O)c(I)c1,"activity, negative = inhibition",[2]; [3],-8.29%
same,"activity, negative = inhibition",[2]; [4],-20.5%
same,Potency,3D7,inactive
same,Potency,7G8,inactive
NCC(O)c1cccc(O)c1 (stereo unspecified),"activity, negative = inhibition",[2]; [3],5.65%
same,"activity, negative = inhibition",[2]; [4],12%
same,Potency,3D7,inactive
same,Potency,7G8,inactive
C[N+]1(C)CCCCC1COC(=O)C(O)(c1ccccc1)c1ccccc1 (stereo unspecified),"activity, negative = inhibition",[2]; [3],-21.5%
same,"activity, negative = inhibition",[2]; [4],-9.17%
same,Potency,3D7,inactive
same,Potency,7G8,inactive
COc1ccc2c3c1O[C@H]1C(=O)CC[C@H]4[C@@H](C2)N(C)CC[C@]314,"activity, negative = inhibition",[2]; [3],0.497%
same,"activity, negative = inhibition",[2]; [4],-7.39%
same,Potency,3D7,inactive
same,Potency,7G8,inactive
[O]=[Cr](=[O])([OH])[O][Cr](=[O])(=[O])[OH],"activity, negative = inhibition",[2]; [3],-8.13% and -2.73%
same,"activity, negative = inhibition",[2]; [4],-2.72% and -3.46%
same,Potency,3D7,inactive
same,Potency,7G8,inactive
O[C@H]1[C@H]2[C@H](O)CCCN2C[C@H]1O,"activity, negative = inhibition",[2]; [3],9.76%
same,"activity, negative = inhibition",[2]; [4],2.41%
same,Potency,3D7,inactive
same,Potency,7G8,inactive
CCC1(CC)C(=O)NC(=O)N(C)C1=O,"activity, negative = inhibition",[2]; [3],7.69%
same,"activity, negative = inhibition",[2]; [4],-5%
same,Potency,3D7,inactive
same,Potency,7G8,inactive
Cn1sc(Cl)cc1=O,"activity, negative = inhibition",[2]; [3],11.9%
same,"activity, negative = inhibition",[2]; [4],7.44%
same,Potency,3D7,inactive
same,Potency,7G8,inactive
O=C1CC[C@@]2(O)C3Cc4ccc(O)c5c4C2(CCN3CC2CC2)[C@H]1O5 (stereo partly specified),"activity, negative = inhibition",[2]; [3],9.65%
same,"activity, negative = inhibition",[2]; [4],8.16%
same,Potency,3D7,inactive
same,Potency,7G8,inactive
[Cl-].[Cl-].[Hg+2],Potency,[2]; parasite line A,7.94 µM (active)
same,Potency,[2]; parasite line B,8.91 µM (active)
same,Potency,3D7,12.6 µM (active)
same,Potency,7G8,11.2 µM (active)
CC(=O)OO,"activity, negative = inhibition",[2]; [3],5.76%
same,"activity, negative = inhibition",[2]; [4],13%
same,Potency,3D7,inactive
same,Potency,7G8,inactive
C#CC(C)(O)CC (stereo unspecified),"activity, negative = inhibition",[2]; [3],3.88%
same,"activity, negative = inhibition",[2]; [4],-6.77%
same,Potency,3D7,inactive
same,Potency,7G8,inactive
O=[N+]([O-])c1ccc(F)c([N+](=O)[O-])c1,"activity, negative = inhibition",[2]; [3],14.6%
same,"activity, negative = inhibition",[2]; [4],11.6%
same,Potency,3D7,inactive
same,Potency,7G8,inactive
[N-]=[N+]=CC(=O)OCC(N)C(=O)O (stereo unspecified),"activity, negative = inhibition",[2]; [3],3.54%
same,"activity, negative = inhibition",[2]; [4],-4.07%
same,Potency,3D7,inactive
same,Potency,7G8,inactive
CC(=O)OC1CN2CCC1CC2 (stereo unspecified),"activity, negative = inhibition",[2]; [3],-1.93%
same,"activity, negative = inhibition",[2]; [4],13.1%
same,Potency,3D7,inactive
same,Potency,7G8,inactive
